# Source: PubChem BioAssay (several laboratories)
# A selection: hits, their analogues and other compounds. The true share with any hit is near 1.3%.
# NCOA1 inh = SRC1 coactivator transcriptional activity inhibitors, primary screen, cell-based, luminescence. inhibition, % at 3.6 µM. hit rate 0.12% among 360,000. Nuclear receptor coactivator 1 (Homo sapiens), Q15788. AID 588354, 2011. HEK293 GAL4-SRC1 luciferase reporter;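 active means inhibition above the campaign mean plus 3 SD, with each screening campaign given its own cutoff, cut at about 60% in these data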;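 further: 0% = DMSO treated cells and 100% = gossypol at 36 µM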
# NR5A2 inv ag = LRH-1 (NR5A2) inverse agonists, primary screen, cell-based, luminescence, HEK293T, StAR-luciferase reporter | AID 602396, 2012 | LRH-1 transfected, 24 h | hit rate 0.13% among 360,000 | inhibition, % at 3.6 µM | Nuclear receptor subfamily 5 group A member 2 (Homo sapiens), O00482;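 active means inhibition above the mean inhibition of all tested compounds plus 3 SD, cut at about 73% in these data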;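 further: 0% = DMSO wells and 100% = reporter-only cells lacking LRH-1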
# Gli-Sufu antag = Gli-Sufu pathway antagonists, primary screen, luciferase luminescence, Sufu-KO-LIGHT cells, uHTS. Sufu-KO-LIGHT fibroblasts, Gli luciferase reporter luminescence. hit rate 0.74% among 340,000. inhibition, % at 5 µM;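 active means inhibition above about 55%, limit read from the data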;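 further: 0% = DMSO-treated cells and 100% = wells with medium but no cells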
# NCOA3 inh = SRC3 coactivator transcriptional activity inhibitors, primary screen, cell-based, luminescence; HEK293 GAL4-SRC3 luciferase reporter; inhibition, % at 3.6 µM; hit rate 0.17% among 360,000; AID 588352, 2011;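 active means inhibition above a per-campaign cutoff, the mean of all compounds plus 3 SD, cut at about 60% in these data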;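 further: 0% = DMSO-treated cells and 100% = gossypol-treated cells at 36 µM; higher means less SRC3-driven luciferase light from the GAL4 reporter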
# COUP-TFII inh = NR2F2 transcriptional activity inhibitors, primary screen, cell-based, luciferase reporter, HEK293T, luminescence; HEK293T NGFI-A luciferase reporter; inhibition, % at 8.6 µM; hit rate 0.7% among 370,000; COUP transcription factor 2 (Homo sapiens), P24468;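 active means inhibition above a per-plate cutoff, mean inhibition of test wells between control levels plus 3 SD, cut at about 38% in these data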;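 further: cells cotransfected with COUP-TFII expression vector driving the NGFI-A reporter; 0% = median of COUP-TF2 test wells and 100% = reporter-only cells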
# SRC2 inh = inhibition of GAL4-SRC2 driven luciferase reporter, primary screen, SRC2 inhibitor project, cell-based, luminescence; HEK293 GAL4-SRC2 luciferase reporter; inhibition, % at 9 µM; hit rate 0.17% among 370,000;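 active means inhibition above the mean inhibition of all tested compounds plus 3 SD, set per campaign, cut at about 52% in these data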;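 further: 0% = DMSO treated cells and 100% = cells given Gossypol at 36 µM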
# Gli-Sufu confirm = Gli-SUFU pathway antagonists, confirmation, single concentration, luciferase luminescence, Sufu-KO-LIGHT cells. inhibition, % at 5 µM. AID 602428, 2012. hit rate 40% among 2,500. Gli luciferase reporter. shares compounds with Gli-Sufu antag;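 active means mean inhibition at 5 µM reaching about 45%, limit read from the data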;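 further: plate controls were DMSO-treated cells for no effect and wells lacking cells for full effect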
# SufuKO cytotox = cytotoxicity in Sufu-KO-LIGHT cells, confirmation, cytotoxicity control for Gli-SUFU antagonist project, cell-based, ATP luminescence, single concentration. shares compounds with Gli-Sufu antag. cytotoxicity, % at 5 µM. hit rate 32% among 2,500;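 active means mean cytotoxicity at 5 µM above about 25%, limit read from the data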;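 further: cells exposed to compound overnight for roughly 16 to 18 hours; plate controls were DMSO wells with cells for no effect and medium without cells for full effect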
# Wnt3a cs = Wnt3a reporter signal inhibition, confirmation, counter-screen for Gli-SUFU antagonist project, Wnt-LIGHT cells, luminescence, single concentration; shares compounds with Gli-Sufu antag; Wnt3a-driven luciferase reporter; inhibition, % at 6.25 µM; hit rate 20% among 2,500; AID 651995, 2013;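 active means mean inhibition above about 25%, limit read from the data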
# An asterisk follows results filed as active; · = no result given.
SMILES,NCOA1 inh,NR5A2 inv ag,Gli-Sufu antag,NCOA3 inh,COUP-TFII inh,SRC2 inh,others
CC[n+]1c(/C=C/N(C)c2ccccc2)sc2ccc(Cl)cc21,25,44,85*,50,19,-8,
CCOc1ccc(-c2cc(C)[n+](CCO)c(-c3ccc(OCC)cc3)c2)cc1,-7,20,64*,20,8,-9,Gli-Sufu confirm=60*;SufuKO cytotox=34*;Wnt3a cs=-47
CC[C@H](C)[C@@H]1OC(=O)[C@H](C(C)C)N(C)C(=O)[C@H](C(C)C)NC(=O)[C@@H](C)[C@@H](CCCC#CBr)OC(=O)[C@H](C(C)C)N(C)C(=O)C2CCCN2C1=O (stereo partly specified),·,·,·,·,25,·,
CCOc1cccc(N2C(=O)/C(=C/c3ccco3)C(=O)NC2=S)c1,21,7,55*,-4,-15,-26,Gli-Sufu confirm=12;SufuKO cytotox=0;Wnt3a cs=5
Cc1ccccc1CCC[C@H](CC1CCCCC1)CN(C)C(=O)Oc1ccccc1,·,·,·,·,-16,3,
CCOc1ccc(-n2c(O)c(C=Nc3ccc(N(CC)CC)cc3)c(=O)[nH]c2=O)cc1,8,-6,97*,1,-10,-19,Gli-Sufu confirm=11;SufuKO cytotox=17;Wnt3a cs=-12
CCC1(OC(=O)CN)C(=O)OCc2c1cc1n(c2=O)Cc2cc3ccccc3nc2-1 (stereo unspecified),27,87*,82*,69*,·,·,Gli-Sufu confirm=59*;SufuKO cytotox=59*;Wnt3a cs=-83
O=C(NCCN1CCC2(CC1)C(=O)NCN2c1ccccc1)C(c1ccccc1)c1ccccc1,·,·,·,·,12,5,
Cc1c(N=Cc2c(O)n(CCc3ccccc3)c(=O)[nH]c2=O)c(=O)n(-c2ccccc2)n1C,-34,-1,6,0,-6,-17,
CC(C)[C@H]1C(=O)O[C@H](C(C)C)C(=O)N(C)[C@@H](C(C)C)C(=O)O[C@H](C(C)C)C(=O)N(C)[C@@H](C(C)C)C(=O)O[C@H](C(C)C)C(=O)N1C,37,-15,84*,70*,·,·,
CCOP(=O)(CCP(=O)(OCC)OCC)OCC.C[CH2][Sn]([Cl])([Cl])[CH2]C,-24,40,63*,-11,21,-42,Gli-Sufu confirm=63*;SufuKO cytotox=14;Wnt3a cs=-25
O=C1CN=C(c2ccccc2)c2oc3ccc(Br)cc3c2N1,-1,-42,3,-4,1,-32,
CC(O)C1C=CC=CC(=O)OC2CC3OC4C5OC5(C)CCC4(COC(=O)C4OC4(C)C(O)CO1)C2(C)C31CO1 (stereo unspecified),95*,99*,86*,94*,91*,74*,
Cc1cccc(Cn2cc(C=O)c3ccccc32)c1,13,28,4,17,5,30,
CCCc1nc2ccc(Br)cc2c(=O)n1-c1ccc([N+](=O)[O-])c(C(F)(F)F)c1,35,6,44,64*,18,6,
CS(=O)(=O)N1Cc2cc(Br)ccc2-n2nncc2C1,·,·,·,·,-3,13,
Cc1ccc(N2C(=O)NC(=O)/C(=C\c3cc(C)n(-c4sc5c(c4C#N)CCCC5)c3C)C2=O)cc1,-1,-5,59*,3,13,-6,Gli-Sufu confirm=53*;SufuKO cytotox=42*;Wnt3a cs=-45
OC(c1ccccc1)(c1ccc(Cl)cc1)C1CN2CCC1CC2 (stereo unspecified),9,9,58*,27,5,-16,Gli-Sufu confirm=27;SufuKO cytotox=22;Wnt3a cs=-44
CCOC(=O)CNC(=O)CNC(=O)C(Cc1ccc(N(CCCl)CCCl)cc1)NC(C)=O (stereo unspecified),-54,-20,16,23,-6,-12,
N#CC1c2ccccc2-n2nncc2CN1C(=O)c1cccnc1 (stereo unspecified),·,·,·,·,-11,20,
C[C@H](Cc1ccc(OCC(=O)O)cc1)NC[C@H](O)c1cccc(Cl)c1,·,·,·,·,-19,-18,
N=c1c2c(-c3ccccc3)c(-c3ccccc3)n(Cc3ccccc3)c2ncn1C1CCC(O)CC1 (stereo unspecified),·,·,·,·,7,-40,
S=P(c1ccccc1)(c1ccccc1)c1cnc2ccccn12,·,·,·,·,13,·,
CSc1ncc(Cl)c(C(=O)O)n1,-26,15,54,-4,1,-18,Gli-Sufu confirm=34;SufuKO cytotox=-4;Wnt3a cs=11
O=C(CN1C(=O)[C@@H](Cc2c[nH]c3ccccc23)N=C(c2ccccc2)c2ccccc21)NC1CCCCC1,·,·,·,·,3,-16,
SMILES,NCOA1 inh,NR5A2 inv ag,Gli-Sufu antag,NCOA3 inh,COUP-TFII inh,SRC2 inh,others
CO[C@H]([C@H](C)/C=C/N(C)C=O)[C@@H](C)C(=O)CC[C@H](C)[C@H](O)[C@H](C)[C@H]1OC(=O)/C=C/C(C)=C/[C@H](O)[C@H](OC)C[C@@H]2C=CC[C@@H](C[C@H](OC)[C@@H](CO)[C@@H](OC)C[C@@H](OC)[C@@H]1C)O2,·,·,·,·,-22,·,
O=Cc1cn(Cc2cccc([N+](=O)[O-])c2)c2ccccc12,41,81*,-2,30,14,32,
Cc1c(N=Cc2c(O)n(Cc3ccc(F)cc3)c(=O)[nH]c2=O)c(=O)n(-c2ccccc2)n1C,-8,5,63*,20,-13,-15,Gli-Sufu confirm=23;SufuKO cytotox=4;Wnt3a cs=-26
CC(=O)OC(C)(C)/C=C/C(=O)[C@](C)(O)[C@H]1[C@H](O)C[C@@]2(C)[C@@H]3CC=C4[C@H](C[C@H](O)C(=O)C4(C)C)[C@]3(C)C(=O)C[C@]12C,16,49,88*,50,·,·,
CCc1cc(OC)c(CCN)cc1OC,·,·,·,·,-1,8,
Fc1ccc(C[n+]2c(-c3ccccc3)cc(-c3ccccc3)cc2-c2ccccc2)cc1,·,·,43,·,23,-4,
CN(C)c1ccc(/C=C/C=C/c2sc3ccccc3[n+]2C)cc1,32,47,82*,39,28,9,Gli-Sufu confirm=84*;SufuKO cytotox=40*;Wnt3a cs=48*
CC(C)(C)OC(=O)NCCCCC(N)[P+](=O)O (stereo unspecified),·,·,·,·,-13,14,
CC(=NNC(=S)N1CC2CCC(CC2)C1)c1nccs1,25,31,91*,25,-32,-13,
O=c1[nH]c(=S)n(Cc2ccc(F)cc2)c(O)c1C=NCc1cccnc1,-14,25,72*,7,1,-4,Gli-Sufu confirm=22;SufuKO cytotox=-5;Wnt3a cs=-14
N#CC1c2ccccc2-n2nncc2CN1C(=O)c1ccc([N+](=O)[O-])o1 (stereo unspecified),·,·,·,·,4,3,
